In PubChem BioAssay:
For some assays here: Results with a measured potency or affinity are listed apart. Activity calls are given as the source filed them. Unless noted, no rule for the calls is given here.

Legend:
[1] = antimalarial activity against Dd2 strain (AID 2302;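 active = growth inhibition above 50% at the single 2 µM test dose, taken to imply half-maximal potency below 2 µM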;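 also: 0% = DMSO untreated growth and 100% = chloroquine plus artemisinin killed control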); conditions: P. falciparum Dd2 in RBCs, LDH growth readout, 72 h; at 2 µM; stronger effect = higher value
[2] = human hepatoma cell viability loss – ATP luminescence, cytotoxicity control for P. falciparum antimalarial project, primary screen (AID 2303;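 active = inhibition above 50%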;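 also: 0% = DMSO wells and 100% = digitonin-killed cells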); conditions: HepG2 viability, 24-48 h, at 10 µM, stronger effect = higher value
[3] = biological target: L-lactate dehydrogenase (Plasmodium falciparum (isolate CDC / Honduras)) (UniProt Q27743); assay: PfLDH activity inhibition – cell lysate, 3D7 strain, counter-screen for P. falciparum growth inhibition project (AID 2304);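 also: 0% = vehicle and 100% = reference inhibitor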; conditions: P. falciparum 3D7 crude extract, LDH APAD/NBT absorbance; at 2 µM; stronger effect = higher value
Sequence of L-lactate dehydrogenase (Plasmodium falciparum (isolate CDC / Honduras)) (Q27743 whole entry, looked up): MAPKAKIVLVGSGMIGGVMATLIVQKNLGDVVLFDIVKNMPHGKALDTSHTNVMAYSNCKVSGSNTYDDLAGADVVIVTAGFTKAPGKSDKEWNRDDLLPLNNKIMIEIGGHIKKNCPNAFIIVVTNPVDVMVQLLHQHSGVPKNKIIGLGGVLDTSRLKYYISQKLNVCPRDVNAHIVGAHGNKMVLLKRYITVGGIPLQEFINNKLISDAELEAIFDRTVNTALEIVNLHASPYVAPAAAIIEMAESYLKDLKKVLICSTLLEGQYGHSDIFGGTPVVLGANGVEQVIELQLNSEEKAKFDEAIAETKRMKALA

[4] = inhibition of 3D7 malaria parasite growth – strain 3D7 (AID 2306);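 also: 0% = DMSO wells and 100% = chloroquine plus artemisinin control wells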; conditions: P. falciparum 3D7 erythrocytic growth, LDH absorbance, 72 h; at 2 µM; stronger effect = higher value
[5] = biological target: Calcium-dependent protein kinase 1 (Plasmodium falciparum (isolate 3D7)) (UniProt P62344); assay: PfCDPK1 kinase inhibitors, biochemical, TCAMS library (AID 1159585; cut-off not given, nearly all actives have IC50 up to about 0.98 µM;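 also: inhibitors leave more ATP so luminescence rises with inhibition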); conditions: recombinant PfCDPK1, Kinase-Glo ATP depletion luminescence
Sequence of Calcium-dependent protein kinase 1 (Plasmodium falciparum (isolate 3D7)) (P62344 whole entry, looked up): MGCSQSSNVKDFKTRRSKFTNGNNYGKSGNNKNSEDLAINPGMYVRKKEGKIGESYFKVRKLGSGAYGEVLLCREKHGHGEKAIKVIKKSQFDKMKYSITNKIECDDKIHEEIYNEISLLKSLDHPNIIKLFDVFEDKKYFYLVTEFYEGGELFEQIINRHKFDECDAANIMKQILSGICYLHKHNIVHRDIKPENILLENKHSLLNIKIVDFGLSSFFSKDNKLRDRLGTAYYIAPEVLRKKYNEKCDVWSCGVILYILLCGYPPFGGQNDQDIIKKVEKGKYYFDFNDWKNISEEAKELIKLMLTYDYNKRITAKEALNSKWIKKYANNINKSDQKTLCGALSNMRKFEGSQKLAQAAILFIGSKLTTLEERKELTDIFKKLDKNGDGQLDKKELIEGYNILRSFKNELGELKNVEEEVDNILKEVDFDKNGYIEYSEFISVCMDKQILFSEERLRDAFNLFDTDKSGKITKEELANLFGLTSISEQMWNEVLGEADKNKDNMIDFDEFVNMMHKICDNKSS

[6] = biological target: Plasmodium falciparum protein kinase 6 (PK6, PF3D7_1337100) (UniProt Q8IDW1); assay: PfPK6 kinase inhibitors, biochemical, TCAMS library (AID 1159586); conditions: recombinant PfPK6, Kinase-Glo ATP depletion luminescence
Sequence of Plasmodium falciparum protein kinase 6 (PK6, PF3D7_1337100) (Q8IDW1 1-305): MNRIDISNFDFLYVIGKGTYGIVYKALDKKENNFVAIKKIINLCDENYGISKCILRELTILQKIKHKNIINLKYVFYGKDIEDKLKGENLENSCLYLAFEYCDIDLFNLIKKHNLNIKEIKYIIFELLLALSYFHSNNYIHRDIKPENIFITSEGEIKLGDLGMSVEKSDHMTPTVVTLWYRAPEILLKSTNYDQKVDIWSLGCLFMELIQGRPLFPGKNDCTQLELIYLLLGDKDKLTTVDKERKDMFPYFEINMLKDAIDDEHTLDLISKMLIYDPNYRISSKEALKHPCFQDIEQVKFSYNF

[7] = biological target: Protein kinase 7 (PK7), Plasmodium falciparum 3D7 (PF3D7_0213400) (UniProt Q7YTF7); assay: inhibition of Plasmodium PK7 catalytic activity – biochemical, TCAMS antimalarial set, Kinase-Glo luminescence (AID 1159587); conditions: recombinant PfPK7, Kinase-Glo ATP depletion luminescence
Sequence of Protein kinase 7 (PK7), Plasmodium falciparum 3D7 (PF3D7_0213400) (Q7YTF7 1-343): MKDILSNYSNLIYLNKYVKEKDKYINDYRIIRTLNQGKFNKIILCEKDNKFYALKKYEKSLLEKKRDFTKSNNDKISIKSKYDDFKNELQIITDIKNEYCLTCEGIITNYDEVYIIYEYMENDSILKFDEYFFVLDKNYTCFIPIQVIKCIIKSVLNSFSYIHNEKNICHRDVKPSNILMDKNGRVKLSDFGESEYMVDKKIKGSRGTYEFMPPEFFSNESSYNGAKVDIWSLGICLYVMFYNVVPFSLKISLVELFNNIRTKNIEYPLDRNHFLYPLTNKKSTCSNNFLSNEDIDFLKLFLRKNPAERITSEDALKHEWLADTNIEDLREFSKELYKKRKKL

[8] = biological target: Calcium-dependent protein kinase 4 (Plasmodium falciparum (isolate 3D7)) (UniProt Q8IBS5); assay: PfCDPK4 kinase inhibitors, biochemical, TCAMS library (AID 1159588; cut-off not given, nearly all actives have IC50 up to about 0.91 µM); conditions: recombinant PfCDPK4, Kinase-Glo ATP depletion luminescence
Sequence of Calcium-dependent protein kinase 4 (Plasmodium falciparum (isolate 3D7)) (Q8IBS5 whole entry, looked up): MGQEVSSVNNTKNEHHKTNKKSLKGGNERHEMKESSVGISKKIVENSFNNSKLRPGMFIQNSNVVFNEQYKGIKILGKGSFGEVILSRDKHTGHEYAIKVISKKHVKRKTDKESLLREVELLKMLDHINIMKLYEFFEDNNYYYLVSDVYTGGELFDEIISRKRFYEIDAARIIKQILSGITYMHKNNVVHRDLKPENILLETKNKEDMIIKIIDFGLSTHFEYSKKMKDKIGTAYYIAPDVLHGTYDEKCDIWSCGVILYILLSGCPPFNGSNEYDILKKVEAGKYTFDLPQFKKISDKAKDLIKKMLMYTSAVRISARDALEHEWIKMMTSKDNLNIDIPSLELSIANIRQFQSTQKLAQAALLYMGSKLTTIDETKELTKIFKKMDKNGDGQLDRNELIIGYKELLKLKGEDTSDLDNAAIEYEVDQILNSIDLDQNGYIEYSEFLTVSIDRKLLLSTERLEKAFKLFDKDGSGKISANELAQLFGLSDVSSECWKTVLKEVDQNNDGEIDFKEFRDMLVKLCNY

O=c1cnc2ccc(F)cc2n1CCN1CCC(NCc2cc(-c3ccccc3)cs2)CC1
inactive: growth inhibition [1] 14% | inhibition [2] -5% | inhibition [3] -2% | outcome [5] | outcome [6] | outcome [7] | outcome [8]
active: growth inhibition [4] 91%

CCOc1c(Br)cc(Cl)cc1CNCCCNc1nc2ccccc2[nH]1
active: growth inhibition [4] 98%
inactive: growth inhibition [1] 3% | inhibition [2] 27% | inhibition [3] -2% | outcome [5] | outcome [6] | outcome [7] | outcome [8]

COc1ccc2nccc([C@@H](O)CN3CCC(NCCOc4cccc(F)c4F)CC3)c2c1
inactive: inhibition [2] 9% | inhibition [3] 3% | outcome [5] | outcome [6] | outcome [7] | outcome [8]
active: growth inhibition [1] 85% | growth inhibition [4] 102%

CNCc1cccc2[nH]c(-c3ccc(Cc4cc(Cl)ccc4OCC(C)C)o3)nc12
inactive: growth inhibition [1] 23% | inhibition [2] 20% | inhibition [3] 0% | outcome [5] | outcome [6] | outcome [7] | outcome [8]
active: growth inhibition [4] 97%

CNCCNCc1cccc(-c2ccc(-c3nc4ccc(C(F)(F)F)cc4[nH]3)s2)c1
active: growth inhibition [1] 85% | growth inhibition [4] 98%
inactive: inhibition [2] 31% | inhibition [3] 4% | outcome [5] | outcome [6] | outcome [7] | outcome [8]

CCOc1cc(C(=O)N[C@@H](Cc2ccccc2)[C@H](O)CNCc2cccc(OC)c2)cc(N2CCCCS2(=O)=O)c1
active: growth inhibition [1] 94% | growth inhibition [4] 97%
inactive: inhibition [2] 3% | inhibition [3] 3% | outcome [5] | outcome [6] | outcome [7] | outcome [8]

O=[N+]([O-])c1ccc(CNCCCCCCNCc2ccc([N+](=O)[O-])c3ccccc23)c2ccccc12
active: growth inhibition [1] 98% | inhibition [2] 88% | growth inhibition [4] 102%
inactive: inhibition [3] 0% | outcome [5] | outcome [6] | outcome [7] | outcome [8]

O=c1ccc(CNc2nc(NCCc3ccccc3)nc3cc(Cl)ccc23)c[nH]1
inactive: inhibition [2] 21% | inhibition [3] 3% | outcome [5] | outcome [6] | outcome [7] | outcome [8]
active: growth inhibition [1] 78% | growth inhibition [4] 95%

c1cncc(CCNCc2cccc(-c3csc(-c4nc5ccccc5[nH]4)c3)c2)c1
active: growth inhibition [1] 98% | growth inhibition [4] 100%
inactive: inhibition [2] 26% | inhibition [3] -1% | outcome [5] | outcome [6] | outcome [7] | outcome [8]

c1ccc(Nc2nc(-c3ccccn3)cs2)nc1
active: growth inhibition [1] 93% | growth inhibition [4] 87%
inactive: inhibition [2] 45% | inhibition [3] 2% | outcome [5] | outcome [6] | outcome [7] | outcome [8]

COc1ccc(S(=O)(=O)N2CCCc3ccc(Br)cc32)cc1N1CCN(C(=O)C(Cl)(Cl)Cl)CC1
active: growth inhibition [1] 93% | growth inhibition [4] 97%
inactive: inhibition [2] 23% | inhibition [3] 2% | outcome [5] | outcome [6] | outcome [7] | outcome [8]

CCCC(C)NC(=O)/C=C/c1ccccc1-c1cccc(OC)c1 (stereo not given)
inactive: inhibition [2] 0% | inhibition [3] 3% | outcome [5] | outcome [6] | outcome [7] | outcome [8]
active: growth inhibition [1] 59% | growth inhibition [4] 87%

COc1cc2nc(Nc3ccc(N4CCOCC4)cc3)nc(N)c2cc1OC
inactive: growth inhibition [1] 10% | inhibition [2] 8% | inhibition [3] -3% | outcome [5] | outcome [6] | outcome [7] | outcome [8]
active: growth inhibition [4] 95%

CN(C)CCCNCCS(=O)(=O)c1cccc(Nc2ccc(-c3cccc(N(C)C)c3)cn2)c1
inactive: growth inhibition [1] -3% | inhibition [2] 19% | inhibition [3] -2% | outcome [5] | outcome [6] | outcome [7] | outcome [8]
active: growth inhibition [4] 98%

CCCN(CCC)C(=O)c1cc(C(=O)N[C@@H](Cc2ccccc2)[C@H](O)CNCc2cccc(OC)c2)cc(N2CCCCS2(=O)=O)c1
inactive: inhibition [2] -1% | inhibition [3] 4% | outcome [5] | outcome [6] | outcome [7] | outcome [8]
active: growth inhibition [1] 99% | growth inhibition [4] 97%

Cc1ccc(OCCCCON2C(N)=NC(N)=NC2(C)C)cc1C
active: growth inhibition [1] 97% | inhibition [2] 61% | growth inhibition [4] 94%
inactive: inhibition [3] -3% | outcome [5] | outcome [6] | outcome [7] | outcome [8]

CN(C)CCNC(=O)c1cccc(-c2cnc3ccc(NCc4ccc(Cl)c(Cl)c4)nn23)c1
inactive: inhibition [2] 31% | inhibition [3] -2% | outcome [5] | outcome [6] | outcome [7] | outcome [8]
active: growth inhibition [1] 53% | growth inhibition [4] 100%

COc1ccc(-c2cccc(NC(=O)c3cccc(C#N)c3)c2)cc1CN1CCCC1
inactive: growth inhibition [1] 32% | inhibition [2] 28% | inhibition [3] -4% | outcome [5] | outcome [6] | outcome [7] | outcome [8]
active: growth inhibition [4] 98%

COc1cccc(OC2CCN(C(=O)c3ccc(-c4ccc(N5CCCC5=O)cc4C)cc3)CC2)c1
inactive: inhibition [2] 42% | inhibition [3] -3% | outcome [5] | outcome [6] | outcome [7] | outcome [8]
active: growth inhibition [1] 80% | growth inhibition [4] 85%

COc1ccc2cc(-c3nc(-c4c(Cl)cccc4Cl)[nH]c3-c3ccnc(NCCCN4CCCCC4C)c3)ccc2c1 (stereo not given)
active: growth inhibition [1] 86% | growth inhibition [4] 94%
inactive: inhibition [2] 19% | inhibition [3] -1% | outcome [5] | outcome [6] | outcome [7] | outcome [8]

CCC(C)NCCC(c1ccccc1)c1ccccc1O (stereo not given)
active: growth inhibition [1] 74% | growth inhibition [4] 97%
inactive: inhibition [2] 4% | inhibition [3] 4% | outcome [5] | outcome [6] | outcome [7] | outcome [8]

C=Cc1sc(CNCCCNc2cc(=O)c3ccccc3[nH]2)c(C)c1Br
active: growth inhibition [4] 94%
inactive: growth inhibition [1] 35% | inhibition [2] -5% | inhibition [3] -6% | outcome [5] | outcome [6] | outcome [7] | outcome [8]

O=C(Nc1ccccc1O)c1ccc(S(=O)(=O)c2ccc(Cl)cc2)cc1
inactive: inhibition [2] 18% | inhibition [3] -7% | outcome [5] | outcome [6] | outcome [7] | outcome [8]
active: growth inhibition [1] 85% | growth inhibition [4] 90%

O=C(Nc1cccc(CN2CCCN(Cc3cccc(O)c3)CC2)c1)c1ccc2ccccc2c1
inactive: growth inhibition [1] 42% | inhibition [2] 21% | inhibition [3] -4% | outcome [5] | outcome [6] | outcome [7] | outcome [8]
active: growth inhibition [4] 97%

c1ccc(-c2nc(Nc3nc4ccccc4[nH]3)[nH]c2-c2ccccc2)cc1
inactive: inhibition [2] 14% | inhibition [3] -5% | outcome [5] | outcome [6] | outcome [7] | outcome [8]
active: growth inhibition [1] 61% | growth inhibition [4] 96%

Cc1ccc(C(C(=O)Nc2ccc(N3CCNCC3)c(Cl)c2)c2ccccc2)cc1 (stereo not given)
inactive: inhibition [2] 23% | inhibition [3] -2% | outcome [5] | outcome [6] | outcome [7] | outcome [8]
active: growth inhibition [1] 93% | growth inhibition [4] 97%

COc1ccc(-c2nc3ccc(C)nc3nc2-c2ccc(OC)cc2)cc1
active: growth inhibition [4] 91%
inactive: growth inhibition [1] -2% | inhibition [2] 4% | inhibition [3] 4% | outcome [5] | outcome [6] | outcome [7] | outcome [8]

CN(C)c1ccc(-c2csc(C(=O)NC3CCN(CCC(C)(C)C)C3)c2)cc1 (stereo not given)
inactive: growth inhibition [1] 36% | inhibition [2] 20% | inhibition [3] 2% | outcome [5] | outcome [6] | outcome [7] | outcome [8]
active: growth inhibition [4] 95%

CCCCCCN1CCC(NCc2ccc(C(F)(F)F)cc2)CC1
active: growth inhibition [4] 100%
inactive: growth inhibition [1] 47% | inhibition [2] 11% | inhibition [3] -2% | outcome [5] | outcome [6] | outcome [7] | outcome [8]

CC1CCN(c2nc(C(=O)Nc3ccc(F)cc3C(F)(F)F)c(C(C)C)s2)CC1
inactive: inhibition [2] 5% | inhibition [3] -5% | outcome [5] | outcome [6] | outcome [7] | outcome [8]
active: growth inhibition [1] 66% | growth inhibition [4] 101%

Fc1ccc(-c2oc(C3CCN(CCc4ccc(-c5nc(=S)o[nH]5)cc4)CC3)nc2COCC(F)(F)F)cc1
active: growth inhibition [1] 95% | growth inhibition [4] 97%
inactive: inhibition [2] 5% | inhibition [3] 3% | outcome [5] | outcome [6] | outcome [7] | outcome [8]

COc1cc(CS(C)(=O)=O)ccc1Nc1nccc(-c2c(-c3cccc(NC(=O)c4c(F)cccc4F)c3)nn3ccccc23)n1
inactive: inhibition [2] 46% | inhibition [3] 3% | outcome [5] | outcome [6] | outcome [7] | outcome [8]
active: growth inhibition [1] 71% | growth inhibition [4] 92%

CCc1cccc2c(C#N)cn(CC(=O)NCCc3ccccc3)c12
active: growth inhibition [1] 64% | growth inhibition [4] 95%
inactive: inhibition [2] 1% | inhibition [3] 2% | outcome [5] | outcome [6] | outcome [7] | outcome [8]

Cc1nc(N)nc(N)c1-c1ccc2ccccc2c1
inactive: growth inhibition [1] 2% | inhibition [3] 6% | outcome [5] | outcome [6] | outcome [7] | outcome [8]
active: inhibition [2] 60% | growth inhibition [4] 97%

O=C(c1ccc([N+](=O)[O-])o1)N1CCC(Cc2ccc(C(F)(F)F)cc2)CC1
inactive: inhibition [2] 38% | inhibition [3] -2% | outcome [5] | outcome [6] | outcome [7] | outcome [8]
active: growth inhibition [1] 99% | growth inhibition [4] 101%

Cc1cccc(CNc2nc(C)cc(NCCC(=O)NCc3cccc(F)c3)n2)c1
inactive: growth inhibition [1] 13% | inhibition [2] 23% | inhibition [3] -1% | outcome [5] | outcome [6] | outcome [7] | outcome [8]
active: growth inhibition [4] 84%

Oc1ccc(CCNc2nc(NCCOc3cccc4ccccc34)nc(N3CCNCC3)n2)cc1
inactive: growth inhibition [1] 8% | inhibition [2] 21% | inhibition [3] 1% | outcome [5] | outcome [6] | outcome [7] | outcome [8]
active: growth inhibition [4] 96%

Cn1nc(C(F)(F)F)c(-c2ccc(F)cc2)c1NC(=O)Nc1ccc(F)cc1F
active: growth inhibition [1] 98% | growth inhibition [4] 100%
inactive: inhibition [2] 11% | inhibition [3] -2% | outcome [5] | outcome [6] | outcome [7] | outcome [8]

CCc1sc(-c2cc(Cl)ccc2OC)nc1C(=O)NCCN1CCCCC1
inactive: growth inhibition [1] 28% | inhibition [2] 3% | inhibition [3] 2% | outcome [5] | outcome [6] | outcome [7] | outcome [8]
active: growth inhibition [4] 100%

NC(=O)c1cc2nc(Nc3ccc(F)cc3)nc(NC3CCC3)c2[nH]1
inactive: inhibition [2] 0% | inhibition [3] 3% | outcome [5] | outcome [6] | outcome [7] | outcome [8]
active: growth inhibition [1] 102% | growth inhibition [4] 102%
